Assay outcomes from PubChem.
CYP2C9 activ: CYP2C9 (human) activation. P11712. recombinant CYP2C9, luciferin-H conversion, luminescence; stronger effect = higher value; factor 1 = untreated enzyme, 0 = blocked. activation factor at 5 µM. 1.4% of 96,000 active. AID 1024;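 active = activation factor of 2 or more for CYP2C9 at a 5 µM dose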;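 note: 0 = sulfaphenazole-blocked wells and 1 = vehicle-only wells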
CYP2C19 act: increases human CYP2C19 enzyme activity. 96,000 tested, under 10 active. AID 1025. activation factor at 5 µM. recombinant CYP2C19, luciferin-H EGE luminescence; stronger effect = higher value; 0 = fully inhibited enzyme, 1 = untreated enzyme;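 active = activation factor of at least 2 at 5 µM in the primary screen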;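 note: 0 = wells with 2.5 mM tranylcypromine and 1 = vehicle-only wells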
Cav3 T inh: human Cav3.2 channel inhibition, primary screen | Cav3.2-expressing cells, Fluo-4 calcium fluorescence FDSS; stronger effect = lower value | 4% of 100,000 active | B-score at 10 µM;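 active = single-dose well whose peak fluorescence ratio is a statistical outlier from its plate by either plate-standardised score or position-corrected B-score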
CYP2C9 inh: blocks human cytochrome P450 2C9; P11712; CYP2C9 Supersomes, luciferin-H conversion, luminescence; inhibition, % at 5 µM; 20% of 96,000 active;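 active = blocking of liver enzyme CYP2C9 beyond about 50% at 5 µM, limit read from the data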
CYP2C19 inh: human CYP2C19 inhibition | CYP2C19 Supersomes, luciferin-H EGE luminescence, 30 min | inhibition, % at 5 µM | 21% of 96,000 active;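 active = CYP2C19 inhibition above a set limit at 5 µM in the primary screen, cut at about 50% in these data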;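 note: plate controls were negative control wells for no effect and 2.5 mM tranylcypromine positive control for full effect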
An asterisk follows results filed as active; . = no result given. Sampled rows, rich in hits. Any-hit rate of the full collection: about 27%.

SMILES	CYP2C9 activ	CYP2C19 act	Cav3 T inh	CYP2C9 inh	CYP2C19 inh
CN(C(=S)Nc1ccc(F)cc1)C1(c2ccccc2Cl)CCCCC1=O (stereo unspecified)	0.8	0.2	-1.9	24	83*
COc1cccc(CNC(=O)C2CCN(S(=O)(=O)c3cnc[nH]3)CC2)c1	0.2	0.7	0.16	76*	29
COCCNc1oc(COc2cccc(C)c2)nc1C#N	0.9	0.4	-0.52	10	57*
O=C(N/N=C/c1ccco1)c1cc(-c2cccc3ccccc23)n[nH]1	0.6	0.8	-6.2*	36	15
Cc1cccc(NC(=O)CSc2nc(COc3ccccc3)nc3ccccc23)c1C	0.1	0.6	-3	90*	39
CCC(C)(C)n1nnnc1C(c1cc2ccc(OC)cc2[nH]c1=O)N1CCCCC1 (stereo unspecified)	0.8	1	-1.2	19	-2
O=C(O)c1cccc(S(=O)(=O)N2CCCC2)c1	0.8	0.9	-0.033	21	6
Cc1ccc(Oc2nc3ccccc3n3c(C)nnc23)c(C)c1	0.9	0.9	-0.64	14	11
CN(C)c1ccc(N=C/C=C2\N(C)c3ccccc3C2(C)C)cc1	1.3	0.8	.	-27	18
Clc1ccc(-c2cnc(Oc3ccccc3)nc2)cc1	0.8	0.7	0.098	17	33
C=CCNc1nc(NC(C)(C)CO)nc(OC)n1	.	.	0.05	.	.
Cc1ccc(NC(=O)Cc2ccc3c(c2)CCCC3)cc1C	1.3	0.6	-2.1	-30	42
Cc1c(C(=O)NCc2ccccc2)oc2ccc(S(=O)(=O)N3CCCC3)cc12	0.7	1	.	33	4
CCCN(Cc1cc2ccc(C)cc2[nH]c1=O)S(=O)(=O)c1ccccc1	0	0.6	-0.9	97*	36
COCn1c(COc2ccc3ccccc3c2)nc2ccccc21	.	.	-5.3*	.	.
CCc1nccn1S(=O)(=O)c1ccc(Br)cc1Br	0.4	0.1	-1.2	59*	92*
CCOC(=O)c1ccc(N2C(=O)c3n[nH]c(C)c3C2c2ccc(OC)c(OC)c2)cc1 (stereo unspecified)	0.2	0.2	-0.55	78*	82*
CC(C)(C)C(=O)COC(=O)CNC(=O)c1ccc(Oc2ccccc2)cc1	0.5	0.8	-3.7*	53*	22
Cc1ccnc(NC2OC(=O)c3ccccc32)c1 (stereo unspecified)	1.2	0.8	0.92	-16	16
COCC(C)NC(=O)c1noc2c1CCc1cc(OC)ccc1-2 (stereo unspecified)	1.4	1	1.8	-36	2
COCCCNC(=O)CCn1c(=O)c2ccccc2n(CC(=O)Nc2ccccc2C)c1=O	0.6	1.1	.	41	-9
COCCNC(=O)c1onc(CSc2cccc(Cl)c2)c1C(=O)O	0.9	1.2	0.29	14	-16
Cc1ccc(OCc2nc(C#N)c(N3CCN(Cc4ccccc4)CC3)o2)cc1	0.2	0.3	-5.9*	84*	68*
O=C(NCCCN1CCOCC1)c1onc(CSc2ccc(F)c(F)c2)c1C(=O)NCCCN1CCOCC1	.	.	-0.045	.	.
O=S(=O)(Nc1nc(CN2CCOCC2)nc2sc3c(c12)CCCC3)c1cc(F)ccc1F	0.4	1	-1.5	63*	0
SMILES	CYP2C9 activ	CYP2C19 act	Cav3 T inh	CYP2C9 inh	CYP2C19 inh
Cc1cc2nc(-c3cccc(NC(=O)c4ccc(Br)o4)c3C)oc2cc1C	0.5	0.8	-1.4	50*	19
COc1ccc(-c2nnc(SCC(=O)Nc3sc4c(c3C#N)CCCC4)n2-c2ccccc2)cc1	.	.	-0.74	.	.
C=CCNC(=O)C1CCCN(S(C)(=O)=O)C1 (stereo unspecified)	1	1	-1.6	-4	5
CCOC(=O)CSC1=Nc2ccccc2C2=NC(CC(=O)NCc3ccc(OC)cc3)C(=O)N12 (stereo unspecified)	.	.	0.43	.	.
CC(C)N(C)C1CCN(C(=O)Nc2ccc(Cl)c(Cl)c2)CC1	1.2	1.2	0.99	-18	-19
COc1ccc(C2/C=C\CN(C(=O)C3CC3)CC(=O)N2Cc2ccc(F)cc2)cc1 (stereo unspecified)	.	.	0.29	.	.
Cc1nnc(SCc2ccccc2C#N)n1-c1ccccc1	0.9	0.6	0.03	10	38
COC(=O)CSC1=C(C#N)C(c2ccc3c(c2)OCO3)C2=C(CCCC2=O)N1 (stereo unspecified)	0.1	0.3	2.7	86*	74*
Cc1ccc(Cn2ccc(-c3cnc(-c4ccccc4)s3)n2)cc1	0.9	1	-0.43	7	-4
Cc1nn(CCCC(=O)Nc2sc3c(c2C#N)CCC3)c(C)c1[N+](=O)[O-]	0.6	0.7	-0.62	41	30
CCC(Oc1nc2ccccc2nc1-c1ccccc1NC(C)=O)C(=O)c1ccccc1 (stereo unspecified)	0.5	1	-1.4	53*	-4
COc1ccc(N2CCN(C(=O)CSc3nnc4c(C)cc5ccc(C)c(C)c5n34)CC2)cc1	0.7	0.9	1.8	29	8
CCNc1cc(N2CCN(S(=O)(=O)c3ccc4c(c3)CCCC4)CC2)ccc1[N+](=O)[O-]	0.7	0.5	-3.7	33	54*
COc1ccc(-c2noc(CCCC(=O)NCc3ccco3)n2)cc1OC	0.9	0.9	1.5	13	13
COc1cccc(NC(=S)NCCC(c2ccccc2)c2ccccc2)c1	0.3	0.4	-6.9*	68*	55*
Cn1c(=O)c2c(nc(Br)n2Cc2c(F)cccc2Cl)n(C)c1=O	1	0.8	.	3	20
O=C(CSc1nnc(CN2CCOCC2)n1-c1ccccc1)Nc1ccc(Cl)cc1	.	.	0.0065	.	.
CS(=O)(=O)N1CCCC(C(=O)NCc2ccccc2Cl)C1 (stereo unspecified)	1	0.8	0.22	-1	19
Cc1ccc(S(=O)(=O)N2CCC(=O)N(CCOCc3ccc(Cl)cc3)CC2)cc1	.	.	-1	.	.
N#Cc1nc(COc2ccc(F)cc2)oc1NCCCn1ccnc1	0.1	0	0.25	88*	96*
COc1cccc(NC(=O)N2CCN(c3cccc(C)c3)C(C)C2)c1 (stereo unspecified)	1.2	0.4	-4.9*	-16	59*
NC(=O)C1CCN(C(=O)CSc2nc3ccccc3o2)CC1	1.1	1	0.075	-11	-1
c1ccc(C(Cc2nc(-c3ccncc3)no2)c2ccccc2)cc1	0.1	0	.	90*	98*
COc1ccc(/C(C)=C(\C#N)C(=O)OC(C)C)cc1OC	.	.	0.74	.	.
Cc1nc2sc3c(c2c2nnc(SCC(=O)NCc4ccco4)n12)CCCC3	0.3	0	-1.1	72*	98*
COc1ccc(C(=O)/C=C/N2CCCCC2)cc1OC	2.6*	1	0.49	-159	4
O=C(NC1CCCCC1)c1cccs1	1	1	-0.2	4	-2
